The supplement of paper PMC6555819

How the values were obtained:
Assay in all cases: PBM binding z-score (relative to random genomic background probes); higher = stronger binding; sequences stand for … in GC…GCGATTGACAGCGTAGAATGAAGG
[1] = tested on: FXR:RXRa (NR concentration 270 nM, RXRa partner concentration 90 nM)
Summary of the method: (§1)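 Custom Agilent 4×180K protein-binding microarrays carried double-stranded probes. Their 34-nt variable regions held direct-repeat seeds, single-nucleotide variants, half-site ablations and random human genomic background sequences. Arrays were incubated 1 h with ligand-free nuclear receptor dimers in PBS pH 7.4, 2% milk, 0.02% Triton X-100, 1 mM DTT, 0.2 mg/mL BSA and 0.4 mg/ml salmon testes DNA. Antibodies against each partner (one per run) detected binding, and scanned fluorescence was regression-normalized. Binding z-scores use random background probes as reference.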

[2] = tested on: LXRa:RXRa (NR concentration 270 nM, RXRa partner concentration 90 nM)
Summary of the method: as §1

[3] = tested on: LXRa homodimer (NR concentration 270 nM)
Summary of the method: as §1

[4] = tested on: LXRb:RXRa (NR concentration 270 nM, RXRa partner concentration 90 nM)
Summary of the method: as §1

[5] = tested on: LXRb homodimer (NR concentration 270 nM)
Summary of the method: as §1

[6] = tested on: PPARa:RXRa (NR concentration 270 nM, RXRa partner concentration 90 nM)
Summary of the method: as §1

[7] = tested on: PPARg:RXRa (NR concentration 180 nM, RXRa partner concentration 90 nM)
Summary of the method: as §1

[8] = tested on: PPARg:RXRa 270nM:90nM, anti-RXR (NR concentration 270 nM, RXRa partner concentration 90 nM)
Summary of the method: as §1

[9] = tested on: PPARg:RXRa 30nM:10nM, anti-RXR (NR concentration 30 nM, RXRa partner concentration 10 nM)
Summary of the method: as §1

[10] = tested on: PPARg:RXRa 90nM:30nM, anti-RXR (NR concentration 90 nM, RXRa partner concentration 30 nM)
Summary of the method: as §1

| Sequence | PBM binding z-score [1] | PBM binding z-score [2] | PBM binding z-score [3] | PBM binding z-score [4] | PBM binding z-score [5] | PBM binding z-score [6] | PBM binding z-score [7] | PBM binding z-score [8] | PBM binding z-score [9] | PBM binding z-score [10] |
| --- | --- | --- | --- | --- | --- | --- | --- | --- | --- | --- |
| CCTCGGAGGACTACAGGAGGTCAGAGCTGCCAGA | 0.709 | 3.27 | 2.29 | 1.62 | -0.728 | 1.8 | 0.238 | -0.104 | -0.885 | -0.225 |
| ATACCAAGGTGAGCGTGAGGTCGTTGATACTAAC | 1.64 | 1.3 | 0.0516 | 1.31 | -0.401 | 2.05 | 1.03 | 0.903 | 0.0304 | 0.391 |
| TCTTGTAGATCAGCAGGTTAAGAACGCTGGCCAA | -0.138 | -0.0946 | -0.388 | 0.178 | -0.52 | 0.745 | -0.296 | 1.38 | 2.39 | 1.59 |
| CCGACTGGGGCAGAAAGGATACCATACCATCCGG | -0.81 | -0.88 | -0.438 | -0.926 | -1.2 | -0.597 | 0.937 | -0.0255 | -0.593 | -0.344 |
| GTACTAAGGTGAATAGGTCGTTGATGAGTAGGCG | 1.68 | 1.21 | 0.221 | 0.926 | 0.00742 | 2.75 | 1.77 | 2.5 | 0.778 | 1.53 |
| CCGACTGGAGCAGAAAGGTTACCATACCATCCGG | 0.42 | 0.894 | -0.0298 | 0.813 | -0.611 | 1.77 | 1.61 | 2.5 | 0.683 | 2.24 |
| CCTCGGAGGACAGTAGGTCAGAGCTGTCCGCTTT | 0.394 | 0.75 | -0.0267 | -0.0579 | -0.769 | 1.64 | 0.253 | 1.47 | -0.726 | 0.521 |
| CCGACTGGGGCAGAAAGGTTGCCATACCATCCGG | -0.157 | -0.408 | -0.611 | -0.446 | -1.22 | 0.46 | 0.735 | 1.19 | -0.155 | 0.7 |
| CGAACTAGGTCATCCAGGACAATGAATACATTGA | 4.61 | 2.74 | 0.73 | 2.14 | 0.294 | 4.83 | 7.88 | 6.22 | 4.07 | 6.1 |
| CGAACTAGGTCTGAACAGGACAGTGAAGGATGAT | -0.499 | -0.813 | -0.618 | -0.891 | -0.912 | -0.134 | 0.652 | -0.276 | -0.221 | -0.128 |
| ATTTACGGGTCAACGAGGTTATAGCACGCGTATA | 7.58 | 5.96 | 2.29 | 4.93 | 1.41 | 6.1 | 6.73 | 6.17 | 3.27 | 5.21 |
| ATCGAAAGGTCGTGAGTTGAGTATACAGAAAGGC | 4.98 | 3.53 | 0.0498 | 2.99 | 0.743 | 4.84 | 3.55 | 3.9 | 1.82 | 2.85 |
| CAAACTAGGTCACGATAGGTCAAAGTCGAATGAC | 5.83 | 8.21 | 5.31 | 6.9 | 1.01 | 6.14 | 9.76 | 7.74 | 6.05 | 7.79 |
| ATCTCTAGGTAAAAATTCAGTGAATCCCGAGGAT | 0.0972 | -0.215 | -0.0718 | -0.277 | 0.956 | 0.272 | 0.62 | 1.34 | 0.671 | 1.1 |
| AGAATGATGTTATACGTAGATCAGGGAAGAAAGT | -0.301 | -0.398 | -0.0367 | -0.288 | -0.0572 | -0.192 | 0.88 | -0.156 | 0.198 | -0.0681 |
| ATATGTAGGTTAGCCGGGGTCATTCAGACTAGGC | 5.13 | 5.67 | 3.14 | 4.72 | 0.687 | 5.6 | 6.59 | 5.96 | 3.47 | 5.29 |
| TAGCCTAGGTCATTGGGCCATTATAGTACGCATC | 4.57 | 3.93 | 1.08 | 2.84 | 0.197 | 4.22 | 4.13 | 3.99 | 1.45 | 3.32 |

| Sequence | PBM binding z-score [1] | PBM binding z-score [2] | PBM binding z-score [3] | PBM binding z-score [4] | PBM binding z-score [5] | PBM binding z-score [6] | PBM binding z-score [7] | PBM binding z-score [8] | PBM binding z-score [9] | PBM binding z-score [10] |
| --- | --- | --- | --- | --- | --- | --- | --- | --- | --- | --- |
| TCGAGTAGGTTTGTCGGGGCATTCAGCCAACATA | 0.314 | 0.103 | 0.0222 | 0.558 | -0.504 | 0.326 | -0.493 | 0.144 | 1.1 | 0.717 |
| TTACCAAGGTGAGCTGAGCTCGTTGATCCAACTC | -0.195 | -0.544 | -0.993 | -0.67 | -1.3 | 0.11 | -0.393 | -0.0625 | -0.293 | -0.268 |
| TTACCAAGGTGAAAGGTTGTTGATGCACGCCTTG | 1.23 | 1.15 | -0.416 | 1 | -0.595 | 3.78 | 5.72 | 6.02 | 4.55 | 6.25 |
| GCTGCTAGGTCCACTGATGGTCAGCTAAAGCTCG | -0.489 | -0.3 | -0.698 | -0.586 | -0.746 | -0.509 | -0.592 | -0.813 | -0.963 | -0.946 |
| TTACCAAGGTGAAAGGACGTTGATGCACGCCTTG | 0.449 | 0.351 | -0.414 | 0.198 | -0.801 | 1.72 | 2.29 | 3.48 | 1.96 | 3.14 |
| ATATGTAGGTTAAGGCTCATTCAGGTTGGTTCGC | 0.549 | 0.861 | 0.334 | 0.683 | 0.0062 | 3.43 | 5.54 | 5.46 | 2.91 | 5.15 |
| GCTGCTAGGCCAACTGATGGTCAGCTAAAGCTCG | -0.828 | -0.78 | -0.908 | -1.3 | -1.01 | -1.2 | -0.468 | -0.849 | -1.22 | -1.14 |
| TCTCGGAGGACACGAAGGTCAGAGGTTTCCAGAG | 1.53 | 1.38 | 0.357 | 1.1 | -0.91 | 2.12 | 0.856 | 2.22 | 2.35 | 2.2 |
| CGTCCAAGGTCATAGAAGGTCAGTGAAGACAGAT | 7.45 | 7.22 | 4.12 | 5.81 | 0.783 | 5.53 | 5.05 | 5.64 | 2.37 | 4.36 |
| CAAACTAGGTCAAGGTCATAGTCGGTTTGTGCCA | 6.58 | 5.31 | 3.83 | 4.11 | 1.07 | 5.92 | 9.25 | 7.76 | 6.24 | 8 |
| CCTAGCAGGCCAATCTGGGTTACTCAAGGCTTGA | 0.0367 | -0.0703 | -0.681 | -0.364 | -1.09 | 1.18 | 0.194 | 0.0942 | -1.01 | -0.507 |
| CCGAGTGGGGCAGAAAGGTTACCATACCATCCGG | 0.579 | 0.723 | 0.104 | 0.959 | -0.975 | 2.23 | 1.76 | 2.79 | 0.657 | 2.3 |
| CGTCCAACGTCAGAGAGGTCAGTGAATGCCGAGT | 1.61 | 1.76 | 0.849 | 1.75 | -0.287 | 2.31 | 0.391 | 0.537 | -0.521 | -0.194 |
| TCTCCTAGGTCAGTTGGTCAGCTAACGAGCTGCC | 1.57 | 1.17 | 0.111 | 1.26 | 1.43 | 1.89 | 0.491 | 2.47 | 2.9 | 2.75 |
| CGAACGAGGGCATGAGTTGACAGCAAATGCCGAT | 0.601 | 0.522 | -0.133 | 0.145 | -1.11 | 1.81 | 1.53 | 1.54 | -0.213 | 0.897 |
| ATCGAAAGGTCGTGAGGTGAGTAGACAGAAAGGC | 5.21 | 4.15 | 0.0462 | 2.98 | 0.701 | 4.93 | 3.83 | 4.25 | 1.29 | 3.08 |
| TCTGCTAGGTCAGTTGGTCAGTTAACGAGCTGCC | 0.865 | 0.257 | -0.414 | 0.323 | 0.405 | 1.37 | 0.334 | 1.33 | 0.985 | 1.08 |
